Data reported in the supplement of paper PMC11417369.
Over roughly 25,000 sequences, “ln(normalized median fluorescence intensity)” has its median near 9.7; the highest 2% begin near 11. Many of the other results were omitted from the sample, so the highest values are more common in it than they were.

system: PfAP2-HC AP2 domain (GST-tagged); assay: gcPBM binding intensity (ln(normalized median fluorescence intensity)); higher = stronger DNA binding
In short: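 An Agilent 4 × 180k array of primer-extended double-stranded 36-bp intergenic genomic probes, with negative controls, was incubated for 1 h with GST-tagged P. falciparum DNA-binding domains expressed in E. coli. Alexa488 anti-GST antibody detected bound protein, scanned at 488 nm. Binding intensity is the highest Masliner-normalised natural-log median intensity across replicate spots of either probe orientation.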

| Sequence | gcPBM binding intensity (ln) |
| --- | --- |
| TATTCCCCCCAACACACACACACACCGACATACCAC [CACACA_site8723] | 11.5 |
| AATAAATATATATACACACCCATATATATATATATA [CACACA_site2595] | 9.63 |
| AAAAAACACCCATACACACACACACCGATATATATA [CACACA_site5808] | 11 |
| AAAAAGGATAAACACACACACACACCGATATATATA [CACACA_site8206] | 11 |
| GTATCAAAAGAATACACACACACATACATATATATA [CACACA_site3796] | 11.3 |
| CATATAAAAATATGCACACACAGGAATACAAACATA [CACACA_site684] | 10.3 |
| AATAGCTAGCTGTGCACACAAACATATTTTCCAAAT [CACACA_site880] | 9.91 |
| AAAGCACGCAAGAATACACACAAATATTATAAAAAA [CACACA_site6206] | 10.1 |
| AACCACAGACATATAACACACATATACAATATATAT [CACACA_site5142] | 10.4 |
| TATACACATATATAAACACACAAAAAAAAAAAAAAA [CACACA_site7041] | 9.57 |
| AAAAAGGAGAAACACACACACACACCCATATATATA [CACACA_site905] | 10.7 |
| TAATTTTTTTTTTTTTTTCATTCTTTTCCTTTGATT [CACACA_negctrl_site1365] | 9.22 |
| AAAAAAAAAAAACACACACACACACCCATATACATA [CACACA_site2664] | 11 |
| GAAATAAATATATATGCATGTACTTTAATATTATTA [TGCATGCA_site904] | 9.66 |
| GGAATAATATAAAACACACACATAAATATAAATATA [CACACA_site3376] | 10.7 |
| GGATATAACAAACACACACACACATATATATATATT [CACACA_site4141] | 11.2 |
| ATAAAAATTGATTATACACACGCGCACCCACAACAA [CACACA_site3536] | 10.3 |
| GATACCTATAGACACACACACATACCTATATACATA [CACACA_site7586] | 10.9 |
| CAAACATATTAATGTACACACACCCACCCACAAACA [CACACA_site2752] | 10.4 |
| TACATATAAAAGTACACACACACACCCATATATATA [CACACA_site941] | 11 |
| TGAACACCCACAAATACACACAAAAAAAATAAATAA [CACACA_site248] | 10.6 |
| ACTTTTTAATATTTTAGTACACAGTAATTCTTACTA [XGTACX_site1425] | 9.75 |
| ATATTTATATATATATGTACATATGTGTGTTTTTAT [XGTACX_site3956] | 9.91 |
| TTATTCTTTTAATATACACACTTTGTCTTTTCGCGC [CACACA_site5525] | 9.9 |

| Sequence | gcPBM binding intensity (ln) |
| --- | --- |
| AACTATAACTAAAAAAATCACATAAAATATTTTATT [TGCATGCA_negctrl_site363] | 9.46 |
| AGCACAGACGGACACACACACATATATATATATATA [CACACA_site4341] | 10.8 |
| AGCAACCCCCTAGCTACACACATATAGATATAAATA [CACACA_site6577] | 10.6 |
| TATAGATACAGATACACACACACACCGACATATATA [CACACA_site5832] | 10.7 |
| TATAAGAGAATATATACACACAAAAATAAATACAGT [CACACA_site5000] | 10.9 |
| ATTAAATCCGCACGCACACACACATATTAATAAAAA [CACACA_site3992] | 11.1 |
| CATATATAAAAAAACACACACATATTTATATTTATA [CACACA_site6682] | 10.3 |
| TTTATTCAAATATAATGTACTTTCTACAAATTCAAT [XGTACX_site8119] | 9.43 |
| TTTCAATAATAAAAAACACACACAAAAAAAAATAAT [CACACA_site8905] | 11 |
| AAATAAGAACATAGAATGCACTTTTTTTTTTTTTCC | 9.51 |
| AATGGAAAAATAGGCACACACACATATATACATATA [CACACA_site1298] | 10.6 |
| TAAAATTTTTTTGTTTGTACATATATATATATAATA [XGTACX_site5609] | 9.53 |
| TGCACAAAATTATGCACACACCTAAAATTAATTTTT [CACACA_site5596] | 9.8 |
| AGTATATAAAATACTGTATCGATGGGGGAGGGCGCA [CACACA_negctrl_site1612] | 9.91 |
| TATAAAAAAATAATAAAATAATAAAATATATAAATA [TGCATGCA_negctrl_site394] | 9.6 |
| CATATATGTGATAACACGCACACAAATGTATAGAAT [CACACA_site2594] | 10.4 |
| AAAAAAAAAAAAAACACACACACACGCAAATACATA [CACACA_site6474] | 11.4 |
| ACCCATAAAAAGGATACACACACACCCACCCATATA [CACACA_site8205] | 10.6 |
| TGTCATGATACATACACACACATACCCATACCCATA [CACACA_site5211] | 10.6 |
| TATCCTAATGCTACCACACACACAAAAACAAATAAT [CACACA_site2609] | 10.7 |
| TTTTTATAATGATACATATATTATTTTATTCTTAAT [CACACA_negctrl_site124] | 9.54 |
| AAATAAATAAAAAACACACACAAATAAATAAATATA [CACACA_site2249] | 10.7 |
| CAAAAAATGAAACACACACACACACCCATAAATAAA [CACACA_site1231] | 10.8 |
